Source: PubChem BioAssay

assay: basal RPMI8226 viability, no added stimulus, profiling panel, cell-based, calcein-AM fluorescence, 48 h, PK04 Diversity Set (AID 1166); conditions: RPMI8226 myeloma viability, higher = more signal;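 further: cells grown under basal conditions without added stimulus; test concentration not given here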

| Structure (SMILES) | z-score |
| --- | --- |
| O=C1NC(=O)C2C1C=CC(C(O)c1cc(C(F)(F)F)cc(C(F)(F)F)c1)N2Nc1ccccn1 (stereo unspecified) | -0.559 |
| C=C(/C(=C/C[C@H](OC(C)=O)c1ccccc1OCCO)c1cnc2ccccc2c1)C(C)C | -2.23 |
| COC(=O)[C@H](Cc1ccccc1)N1CC2=C[C@@H](C3CC3)n3c(=O)n(C)c(=O)n3[C@H]2[C@@H]1[C@@H](O)Cc1ccccc1 | -0.473 |
| CC(=O)n1cc(C(O)C2C=CC3C(=O)N(c4ccccc4)C(=O)C3N2Nc2ccc([N+](=O)[O-])cc2)c2ccccc21 (stereo unspecified) | -0.315 |
| CN1C=C(C(=O)OCCS(C)(=O)=O)C(C(=O)OCCS(C)(=O)=O)=CC(c2ccc(CO)cc2)=CC1C1CC1 (stereo unspecified) | -0.75 |
| COC(=O)[C@]1(CCC(=O)OC(C)(C)C)N=C(c2ccc(OCCCO)cc2)O[C@@H]1c1ccccc1CN=[N+]=[N-] | -3.95 |
| C=CCNC(=O)[C@@H]1[C@H]2C(=O)O[C@H](c3ccccc3)[C@H](c3ccccc3)N2[C@H](c2ccc(OCCO)cc2)[C@@]12C(=O)Nc1ccc(C#CCC(C(=O)OC)C(=O)OC)cc12 | -4.16 |
| COC(=O)C(CC#Cc1ccc2c(c1)[C@]1(C(=O)N2)[C@H](c2ccc(OCCO)cc2)N2[C@H](c3ccccc3)[C@H](c3ccccc3)OC(=O)[C@H]2[C@@H]1C(=O)N1CCc2cc(OC)c(OC)cc2C1)C(=O)OC | -0.578 |
| NC(=O)N1C(=O)C2C(C1=O)C1C=C(c3ccc(CO)cc3)C2C(c2cccs2)N1Cc1cccc(OC(F)(F)F)c1 (stereo unspecified) | -2.08 |
| C=CCC(OC(C)=O)[C@@H]1[C@@H](N(Cc2ccc(-c3ccccc3)cc2)C(=O)c2cccc3ccccc23)c2cc(OCCCO)ccc2N1C(=O)c1ccc(-c2ccccc2)cc1 (stereo partly specified) | -0.094 |
| COc1cc(NN2C(C(O)c3ccco3)C=CC3C(=O)N(c4ccccc4)C(=O)C32)cc(OC)c1OC (stereo unspecified) | -0.307 |
| CC(C)[Si]1(C(C)C)O[C@@H](c2ccccc2)c2cc(-c3ccc(-c4ccc(Cl)c(Cl)c4)o3)nc(-c3ccccc3)c21 | -3.09 |
| CCOC(=O)C[C@H]1[C@H](OC(=O)c2ccc(C(=O)c3ccccc3)cc2)[C@@H](NC(=O)c2ccc3ccccc3n2)c2cc(OCCCO)ccc2N1C(=O)c1ccccc1 | -0.705 |
| CC(C)C(O)C1C=CC2C(=O)NC(=O)C2N1Nc1ccc(Cl)cc1Cl (stereo unspecified) | -0.644 |
| COc1ccc(C#Cc2ccc3c(c2)[C@]2(C(=O)N3)[C@H](C(=O)Nc3nc4ccccc4s3)[C@H]3C(=O)O[C@H](c4ccccc4)[C@H](c4ccccc4)N3[C@@H]2c2ccc(O)cc2)cc1 | -1.37 |
| COC(=O)[C@@]1(Cc2ccccc2)N=C(c2ccc(OCCCO)cc2)O[C@H]1c1ccccc1 | -3.94 |
| [N-]=[N+]=Nc1ccccc1[C@H]1OC(c2ccc(OCCCO)cc2)=N[C@@]1(CCS(=O)(=O)c1ccccc1)C(N)=O | 0.0418 |
| O=C1C[C@@](C(=O)NC2CC2)(c2ccc([N+](=O)[O-])cc2)[C@@H](c2ccc(CO)cc2I)N1C1CCCCC1 | -1.17 |
| COc1cc2c(cc1OC)CN(C(=O)[C@H]1[C@@H]3C(=O)O[C@@H](c4ccccc4)[C@@H](c4ccccc4)N3[C@@H](c3ccc(O)cc3)[C@]13C(=O)Nc1ccccc13)CC2 | -1.47 |
| O=C1O[C@H](c2ccccc2)[C@H](c2ccccc2)N2[C@H]1[C@@H](C(=O)N1CCCCCCC1)[C@]1(C(=O)Nc3ccc(C#CC4=CCCCC4)cc31)[C@H]2c1ccc(OCCO)cc1 | -1.4 |
| COC(=O)[C@@]1(CCC(=O)OC(C)(C)C)N=C(c2ccc(OCCCO)cc2)O[C@H]1c1ccccc1N=[N+]=[N-] | -3.93 |
| O=C1C2C=CC(C(O)c3cc(C(F)(F)F)cc(C(F)(F)F)c3)N(n3cnnc3)C2C(=O)N1Cc1ccccc1 (stereo unspecified) | -1.41 |
| CCCCCN1CC=CC23O[C@@H]4C=CCCOC(=O)C4[C@H]2C(=O)N(CCCCCO)[C@@H]3C1=O (stereo partly specified) | 1.74 |
| COc1ccc([Si](C)(C)[C@@H]2[C@@H](CCO)O[C@]3(C(=O)N(Cc4ccc(N(C=O)c5ccccc5)cc4)c4ccccc43)[C@H]2C)cc1 | -3.9 |
| C=CCOC(=O)[C@H]1[C@@H]2C(=O)O[C@@H](c3ccccc3)[C@@H](c3ccccc3)N2[C@@H](c2ccc(OCCOC(=O)[C@H]3C[C@H]4C(=O)N[C@@H](CCCCNC(C)=O)C(=O)N4[C@H]3c3cccc(OCCO)c3)cc2)[C@]12C(=O)Nc1ccccc12 | 0.728 |
| [N-]=[N+]=NCc1ccccc1C[C@]1(C(N)=O)COC(c2ccc(OCCCO)cc2)=N1 | 0.0881 |
